Measured values reported in PubChem BioAssay (NCI).
About 83,000 compounds went through this panel and 20% of them were active in at least one assay; those are over-represented in the sample as a whole.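 Compound tested at a single concentration for 48 hours in 96-well plates; a percent growth value below 10 was scored as active.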 Unmarked numbers belong to inactive results. The source made the active and inactive calls.

How the values were obtained:
Assay in all cases: NCI-60 one-dose screen, 48 h (100 = growth as untreated, 0 = no growth, -100 = all killed)
Conditions in all cases: 10 µM unless noted
NCI-H23 lung = test system: NCI-H23 lung
NCI-H226 lung = test system: NCI-H226 lung
NCI-H322M lung = test system: NCI-H322M lung
HOP-62 NSCLC = test system: HOP-62 NSCLC
NCI-H460 lung = test system: NCI-H460 lung
HOP-92 NSCLC = test system: HOP-92 NSCLC
NCI-H522 lung = test system: NCI-H522 lung
A549/ATCC NSCLC = test system: A549/ATCC NSCLC
786-0 renal = test system: 786-0 renal
COLO 205 colon = test system: COLO 205 colon

Row | SMILES | growth (NCI-H23 lung) | growth (NCI-H226 lung) | growth (NCI-H322M lung) | growth (HOP-62 NSCLC) | growth (NCI-H460 lung) | growth (HOP-92 NSCLC) | growth (NCI-H522 lung) | growth (A549/ATCC NSCLC) | growth (786-0 renal) | growth (COLO 205 colon)
1 | Fc1ccc(-c2cc3nc(C(Cl)Cl)nc(-c4cccs4)n3n2)cc1 | 35.2% | 95% | -9.31% (active) | 5.82% (active) | -32.8% (active) | -6.12% (active) | 78.9% | -14.2% (active) | 58.2% | -23.1% (active)
2 | Oc1ccc(CSc2nnc(-c3cnccn3)o2)c2cccnc12 | 12.1% | 23.6% | 31.6% | 20.9% | 2.29% (active) | -9.09% (active) | 7.24% (active) | 20.9% | 24.5% | 85.4%
3 | Cc1nn(-c2ccc(Br)cc2)c2nc(CCl)[nH]c(=O)c12 | 103% | 102% | 104% | 98.5% | 109% | 101% | 85.5% | 96.9% | -88.8% (active) | 103%
4 | CN(C)c1ncc(/C=C2\SC(=S)N(Cc3ccccc3Cl)C2=O)s1 | 80.4% | 83.8% | 80.5% | 88.5% | 29.1% | 94.7% | 77.9% | 63.9% | 67.3% | 91.8%
5 | O=C1/C(=C/c2ccccc2[N+](=O)[O-])Oc2ccc(O)cc21 | 43.7% | 78.6% | 79.8% | 78.3% | 72.3% | 80% | -5.14% (active) | 84.8% | 46.3% | 20.2%
6 | C=C(C)[C@@H]1CC[C@]2(C(=O)NCCCN(CCC#N)CCC#N)CC[C@]3(C)[C@H](CC[C@@H]4[C@@]5(C)CCC(=O)C(C)(C)[C@@H]5CC[C@]43C)[C@@H]12 | 93.6% | 94% | 103% | 97.9% | 101% | 102% | 91.6% | 97.3% | 101% | 109%
7 | Cc1nn(-c2ccc(Cl)cc2)c(C)c1N=Nc1ccc2oc(=O)ccc2c1 | 82.4% | 92.9% | 104% | 91.7% | 64.9% | 76.8% | 81.7% | 77.6% | 78.8% | 105%
8 | O=C(CSc1ccc(-c2nc3ccccc3[nH]2)cn1)N1CCN(c2ccccc2F)CC1 | 67.3% | 59.6% | 101% | 89.8% | 88.5% | 71.9% | 52.4% | 81.2% | 95.4% | 79.7%
9 | O=C(CCCCCCN1CC(=O)N2[C@@H](c3cc(F)cc(F)c3)c3[nH]c4ccccc4c3C[C@H]2C1=O)NO | 77.4% | 98.1% | 75.1% | 63.4% | 64.4% | 49.2% | 41.2% | 90.5% | 90.9% | 53.1%
10 | O=C1Nc2ccc(Cl)cc2/C1=C/c1ccc(OCc2ccc(F)cc2)cc1 | 92.5% | 96.4% | 95.7% | 107% | 97.7% | 85.6% | 90.4% | 91.1% | 98.4% | 99.4%
11 | COc1ccc(OC)c([C@H]2c3[nH]c4ccccc4c3C[C@H]3C(=O)N(CCCCCCC(=O)NO)CC(=O)N23)c1 | 100% | 103% | 93.3% | 85.4% | 87.1% | 82% | 69.2% | 106% | 99.5% | 86.4%
12 | COC(=O)c1nc(-c2ccc(C)cc2)oc1S(=O)(=O)N1CCN(c2oc(-c3ccccc3)nc2C#N)CC1 | 102% | 101% | 103% | 112% | 103% | 106% | 92.2% | 102% | 102% | 107%
13 | CCc1ccc(NC(=O)N[C@@H](Cc2cccc(C)c2)C(=O)N[C@@H]2C(=O)N3CCC[C@H]3C(=O)N3CCCC[C@H]3C(=O)N[C@@H](CO)C(=O)N3C[C@H](C)C[C@H]3C(=O)O[C@H]2C)c(F)c1 | 34.4% | -4.68% (active) | 49.9% | 30.5% | 12.5% | -0.374% (active) | 21% | 27.9% | 40.8% | -36% (active)
14 | Cc1ccc(NC(=O)c2cccc(CN3CCN(C)CC3)c2)cc1Oc1ccc(-c2[nH]nc3ncnc(N)c23)cc1 | 75.6% | 76.9% | 83.9% | 80.9% | 72.8% | 65.3% | 77.1% | 61.9% | 40.8% | 10.1%
15 | CSc1ccc(/C(=N/N=C(N)N)c2ccccc2)cc1 | 29.2% | 50.6% | 50.9% | 49.3% | 6.46% (active) | 34.4% | 11.8% | 27.4% | 31% | 0.455% (active)
16 | Oc1ccccc1/C=N/Nc1nc(N/N=C/c2ccccc2O)nc(N2CCOCC2)n1 | 41.5% | 23.3% | 44.5% | 25.7% | 32.5% | -12.8% (active) | 60.9% | 13% | 30.3% | 48%
17 | COc1ccc(NC2=C(Cl)C(=O)C(C)=C(C)C2=O)cc1 | 83.7% | 99% | 100% | 95.6% | 97.3% | -2.54% (active) | 85.6% | 98.3% | 113% | 109%
18 | Cc1ccccc1NC1CC(=O)N(c2ccc(Cl)cc2Cl)C1=O (stereo not given) | 102% | 108% | 99% | 103% | 104% | 78% | 95.7% | 99.8% | 94.2% | 120%
19 | CC1CCc2c(sc3nc(SCC(=O)N/N=C/c4cccc(O)c4O)n(-c4ccccc4)c(=O)c23)C1 (stereo not given) | 88% | 87.4% | 96.8% | 71.2% | 88.4% | 45.4% | 83.1% | 86.2% | 99.7% | 110%
20 | COc1cnc2c(c1)C(=O)c1c-2n(CCCNCC2CC2)c(=O)c2cc(F)ccc12 | -44.5% (active) | -14.1% (active) | -1.44% (active) | -31.6% (active) | -66.6% (active) | -5.96% (active) | -55.3% (active) | -61.9% (active) | -32.4% (active) | -45.8% (active)
21 | C=C(C)C(=O)O[C@H]1C[C@@]2(C)OC(=CC2=O)/C(C)=C\[C@H]2OC(=O)C(=C)[C@H]12 | -2.39% (active) | -1.67% (active) | 79.9% | 58.8% | 13.3% | -22% (active) | -72% (active) | 58.5% | -71.3% (active) | -50.1% (active)
22 | CCCCCCNC(=O)Oc1ccc(/C(=C(\C)c2ccc(Cl)cc2)c2ccc(OCCN(C)C)cc2)cc1 | 76.3% | 101% | 78.1% | 75.5% | 6.53% (active) | 38.4% | 83.5% | 72.7% | 39.8% | 11.6%
23 | CS(=O)c1nccc(-c2c(-c3ccc(F)c(OCCc4ccccc4)c3)nc3sccn23)n1 (stereo not given) | 86.1% | 102% | 76.7% | 98.2% | 57.3% | 77% | -79.1% (active) | 109% | 104% | 80.7%
24 | CCNC(=O)Oc1ccc(/C(=C(/C)c2ccc(Cl)cc2)c2ccc(OCCN(C)C)cc2)cc1 | 87% | 94.4% | 90.5% | 80.2% | 66.6% | 45.1% | 88.7% | 71.6% | 64.3% | 82.8%
25 | O=S(=O)(Nc1ccc2c(c1)OC(F)(F)O2)c1ccc(-c2cnc(C3CC3)o2)cc1 | 55.2% | 60.8% | 83.3% | 35.9% | 17.3% | 66.7% | 43.2% | 47.7% | 47.2% | 47.4%
